# Casp1 inh: qHTS Assay for Allosteric/Competitive Inhibitors of Caspase-1. actives 0.03% (n = 75,000). Caspase-1 enzyme, Ac-WEHD-AFC fluorogenic rate. Potency, µM (top dose mostly 57.5 µM), inactives show top-dose activity change, negative = inhibition, actives largely listed as inhibitors;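 also: plate controls were vehicle for no effect and no substrate for full effect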
# ERK AVP inh: qHTS Assay for Inhibitors of the ERK Signaling Pathway using a Homogeneous Screening Assay | actives 0.99% (n = 72,000) | HEK293-V1b, vasopressin-stimulated pERK AlphaScreen | Potency, µM (series often up to 57.5 µM), for the others: at the top dose activity, negative = inhibition, actives largely listed as inhibitors; also: % is scaled to controls: 0 for no effect and ±100 for the full control effect; nearly all actives have a fitted effect of over 55% in size
#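 Overnight-seeded V1b-HEK293 cells in 1% FBS got compound, then vasopressin (25 nM final, 5 min, 37C), then lysis buffer. AlphaScreen detection of phospho-ERK; activity normalized to basal and full-stimulation controls.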
# HEK293 cAMP ctrl: qHTS Assay for Agonists of the Thyroid Stimulating Hormone Receptor: Activators of Intracellular cAMP Concentrations in Parental HEK 293. parental HEK293 CNG cAMP sensor, membrane potential fluorescence. Potency, µM (highest dose often 57.1 µM), without a hit: at the top dose activation, most hits filed as activators. AID 938, 2007. actives 2.5% (n = 73,000); also: % of control where 0% means no effect; nearly all actives have a fitted effect of over 55% in size
#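 Parental HEK 293 cells stably expressing a modified CNG channel (no TSHR) report cAMP rise as membrane depolarization. Membrane potential dye with 100 uM RO 20-1724 was loaded for 60 min at room temperature, then compound added for 30 min; fluorescence read at 590 nm.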
# TSHR ag: qHTS Assay for Agonists of the Thyroid Stimulating Hormone Receptor; AID 926, 2007; actives 0.48% (n = 73,000); HEK293-CNG-TSHR cells (CNG channel as cAMP sensor), membrane potential dye, cAMP; Potency, µM (titrated, usually from 57.1 µM), inactives show top-dose activation, actives largely listed as activators; Thyrotropin receptor (Homo sapiens), P16473; active = well fitted activation curve with a large enough effect in the main read-out, with a control signal flat, not every such curve was filed as active; inconclusive = small, poorly fitted or top-dose-only effect, or a change in a side signal; inactive = no such curve, though single readings can be large or run the other way; % of control where 0% means no effect;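 also: the control signal comes from parental cells without the receptor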
#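 HEK 293 cells stably expressing TSHR and a cAMP-gated CNG channel; parental CNG-only cells as counterscreen. Cells preloaded 60 min with membrane potential dye plus 100 uM RO 20-1724, then compound 30 min; fluorescence read at 590 nm.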
# GBA activity: Glucocerebrosidase; Lysosomal acid glucosylceramidase (Homo sapiens), P04062; purified enzyme, resorufin glucoside fluorescence (screen aimed at inhibitors), 20 min; Potency, µM; actives 1.1% (n = 48,000); in the data active = potency below about 15 µM; inconclusive = mostly about 16 µM to 33 µM;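 also: the screen sought inhibitors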
# Target sequence (P04062 whole entry, looked up): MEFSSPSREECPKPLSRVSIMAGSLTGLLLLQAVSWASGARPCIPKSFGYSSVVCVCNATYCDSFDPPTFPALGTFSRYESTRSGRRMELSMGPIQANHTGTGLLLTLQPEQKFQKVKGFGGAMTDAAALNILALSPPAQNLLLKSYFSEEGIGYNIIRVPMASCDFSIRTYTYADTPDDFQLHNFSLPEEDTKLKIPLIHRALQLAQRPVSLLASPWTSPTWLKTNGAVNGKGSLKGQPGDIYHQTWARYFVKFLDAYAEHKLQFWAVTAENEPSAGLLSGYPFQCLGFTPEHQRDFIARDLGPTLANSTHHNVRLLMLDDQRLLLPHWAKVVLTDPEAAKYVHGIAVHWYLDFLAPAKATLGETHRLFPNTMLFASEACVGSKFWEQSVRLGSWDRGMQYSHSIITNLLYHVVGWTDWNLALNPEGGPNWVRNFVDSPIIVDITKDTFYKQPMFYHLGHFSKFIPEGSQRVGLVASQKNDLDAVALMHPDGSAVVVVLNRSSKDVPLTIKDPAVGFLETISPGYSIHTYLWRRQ
#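 Compounds titrated against 0.2 nM normal enzyme, 30 uM resorufin beta-D-glucopyranoside substrate, citrate/phosphate buffer with taurocholate and tween-20, pH 5.9. Reaction ran 20 min at room temperature; fluorescence (Ex 548/Em 600) gave AC50.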
# Casp7 inh: qHTS Assay for Allosteric/Competitive Inhibitors of Caspase-7; recombinant caspase-7, Ac-DEVD-AFC fluorescence rate; P55210; Potency, µM (highest dose often 57.5 µM), inactives show at the highest dose activity change, negative = inhibition, most hits filed as inhibitors; actives 0.02% (n = 75,000); AID 889, 2007; active = well fitted inhibition curve with a large enough effect in the main read-out, with a control signal flat, not every such curve was filed as active; inconclusive = small, poorly fitted or top-dose-only effect, or a change in a side signal; also: % of control where 0% means no effect
# Numbers without * were called inactive; ? = inconclusive; nt = not tested or not shown; [ ] = dose if it differs, or a comment. Shown are actives, neighbours in structure and some others; about 4.5% of the full set was active somewhere. Unless noted, calls follow the shape of the dose curve; as a rule, active = well fitted curve in the direction sought with a large enough effect; inconclusive = small, poorly fitted or top-dose-only effect, or another doubt; inactive = no such curve, though single readings can be large; an effect the other way counts as inactive or inconclusive. Potency is read from the fitted curve at half-maximal effect.
SMILES,Casp1 inh,ERK AVP inh,HEK293 cAMP ctrl,TSHR ag,GBA activity,Casp7 inh
C(=N\c1c(-c2ccccc2)nc2n1CCS2)/c1ccccc1,-3%,20µM*,-5%,-29%,nt,-4%
Cn1c(C(=O)OC(C(=O)NC2CCCCC2)c2ccncc2)cc2sccc21 (stereo not given),-1%,-2%,16µM*,?,>77,0%
CC1CCC2C(=O)OC(Cc3ccccc3)CN2C1c1ccc(Br)cc1 (stereo not given),-1%[11.5 µM],1%[11.5 µM],?,?,nt,0%[11.5 µM]
COc1ccccc1-c1ccc2ncnc(NCc3cnc(C)cn3)c2c1,-3%,20µM*,25µM*,?,nt,-4%
COc1cccc(Cn2c(=O)c(-c3cccs3)nc3cnc(Nc4cccc(OC)c4)nc32)c1,nt,42%,?,?,nt,?
Cc1cccc(N(C)S(=O)(=O)c2ccc3[nH]c(=O)c(=O)[nH]c3c2)c1,-1%,-1%,1%,-2%,11*,0%
CN(C)c1ccc(-c2cncnc2NCc2cccnc2)cc1,0%,-22%,8%,0%,nt,0%
O=C(Nc1ccc2c(c1)OCO2)c1cccc(S(=O)(=O)N2CCCC2)c1,0%,16µM*,12%,3%,>77,-2%
Cc1c(C(=O)OCC2CCCO2)[nH]c2c1C(=O)CC(c1ccc(N(C)C)cc1)C2 (stereo not given),0%,25µM*,28%,24%,nt,-5%
CCN(CC)S(=O)(=O)c1cccc(-c2nnc(SCCOc3ccccc3C)o2)c1,2%,44%,16µM*,?,>77,-1%
CCC(C)C(NC(=O)c1ccccc1NC(=O)c1ccco1)C(=O)O (stereo not given),0%,-11%,2%,-4%,>77,0%
CCOC(=O)N1CCN(S(=O)(=O)c2ccc(C)cc2)C1c1ccccc1 (stereo not given),-2%,2%,13µM*,?,nt,-2%
COc1ccc2c(c1OC)C(Cc1ccccc1)N1CCc3cc4c(cc3C1=C2)OCO4 (stereo not given),nt,6.3µM*,nt,nt,nt,?
CC[C@@H](c1ccc2cc(O)ccc2c1)C(C)(C)C(=O)O,0%[11.5 µM],15%[11.5 µM],-9%[11.4 µM],2%[11.4 µM],nt,-1%[11.5 µM]
Cc1occc1-c1nnc(SCC(=O)c2ccc(F)cc2)n1Cc1ccco1,1%,-1%,-1%,4%,>77,0%
COc1cccc(OCc2nnc(SCC(=O)OC3CCCCC3)n2C)c1,0%,18%,16µM*,?,>77,2%
COc1ccccc1NC(=O)C1=C(C)NC(SCC(=O)c2ccccc2)=C(C#N)C1c1ccco1 (stereo not given),nt,2%,15%,14%,>77,?
COc1nc(-c2ccccc2)ccc1-c1noc(-c2ccccc2F)n1,-1%,-2%,21%,19%,3.8*,-1%
Cc1cccc(CNc2ncnc3ccc(-c4cccnc4)cc23)c1,-2%,2µM*,?,?,nt,-4%
CN(C)c1ncc2nc(-c3ccccc3)c(=O)n(Cc3ccc(F)cc3)c2n1,nt,16%,5µM*,?,nt,?
COc1ccccc1CN1CCC2(CC1)CCN(C(=O)c1cc(C(F)(F)F)cc(C(F)(F)F)c1)CC2,-1%,-8%,-15%,nt,nt,-1%
N#CC[N+]1(Cc2ccccn2)CCCC1,4%[11.5 µM],0%[11.5 µM],2%[11.4 µM],3%[11.4 µM],nt,-1%[11.5 µM]
CCCC(C(=O)NCc1ccco1)N(C(=O)CNS(=O)(=O)c1ccccc1)c1ccccc1OC (stereo not given),-1%,26%,25µM*,?,15*,2%
Cc1cccc(CNc2ncnc3ccc(-c4ccoc4)cc23)c1,-6%,-17%,32µM*,?,nt,-8%
COc1ccc(C(C)=O)cc1COC(=O)c1cccc(N(C)C)c1,6%,-20%,?,?,>77,-1%
SMILES,Casp1 inh,ERK AVP inh,HEK293 cAMP ctrl,TSHR ag,GBA activity,Casp7 inh
C[N+](C)(C)c1cc2c(nn1)Nc1ccccc1S2,-3%[11.5 µM],-16%[11.5 µM],-19%[11.4 µM],-21%[11.4 µM],nt,-9%[11.5 µM]
Cn1c(=O)c(-c2cc(F)cc(F)c2)nc2cnc(Oc3ccccc3)nc21,nt,-29%,-18%,-27%,nt,?
O=C(Nc1ccccc1N1CCN(c2ccc(F)cc2)CC1)C1CCCCC1,-2%,6%,3.2µM*,?,>77,1%
COc1ccc(OCc2nn3c(-c4cccc(OC)c4)nnc3s2)cc1,-5%,?,?,?,>77,-2%
COCCn1c(SCC(=O)c2ccc(CNC(C)=O)o2)nc2ccccc2c1=O,1%,9%,?,?,>77,-1%
COc1ccc(S(=O)(=O)NCCC(=O)NC2CCCCCCC2)cc1,-1%,12%,0%,-1%,>77,0%
O=C(O)c1cc(NCc2cccs2)ccc1N1CCOCC1,-5%,4%,7%,2%,>77,0%
CCOC(=O)Cc1csc(NC(=O)COc2ccc(N(C)S(=O)(=O)c3cccs3)cc2)n1,-3%,-1%,13µM*,?,>77,-1%
CCOc1cc(C(=O)Nc2ccc3c(c2)OCO3)ccc1OC(F)F,-1%,20µM*,15%,4%,>77,-1%
COc1ccc(C(=O)Nc2nc(-c3cccs3)cs2)cc1,-3%,?,?,?,>77,-4%
Cc1cc(NC(=O)c2ccc3nc(-c4ccccc4)c(-c4ccccc4)nc3c2)no1,-1%,5%,21%,12%,14*,0%
O=C1CCc2cc(S(=O)(=O)N3CCC(C(=O)NC4CCCC4)CC3)ccc2N1,0%,-16%,5%,3%,nt,-2%
CCc1ccc(C2=Nn3c(nnc3-c3cccs3)SC2)cc1,-4%,?,?,?,8.2*,-9%
COc1ccccc1CN1CCC2(CC1)CCN(C(=O)c1cccc(F)c1)CC2,-5%,11%,15%,3%,nt,-3%
CC1(C)CCC(NC(=O)[C@H](N)CCC(=O)O)CC1,0%,-6%,4%,8%,nt,1%
CCCC[C@H]1C[C@@H]1[C@@H]1N(C(C)=O)[C@H](c2cccc(OC)c2)CC12CC2,-3%,0%,20µM*,?,nt,-3%
CCc1ccccc1OC[C@@H](O)CN[C@H]1CCCc2ccccc21,2%,-26%,40µM*,?,nt,0%
Cc1ccc(N=Nc2c(O)c(S(=O)(=O)O)cc3cc(S(=O)(=O)O)ccc23)c(C)c1,0%[11.5 µM],-6%[11.5 µM],0%[11.4 µM],-4%[11.4 µM],nt,-2%[11.5 µM]
CCN(Cc1ccccc1)C(c1ccncc1)c1nnnn1C(C)(C)C (stereo not given),2%,5%,?,?,>77,1%

# Screens as filed in PubChem BioAssay.
